Laboratory results from PubChem BioAssay (Tox21).
Inconclusive results are not listed. Activity calls are given as the source filed them. Calls follow the shape of the dose curve; as a rule, active = well fitted cell-killing curve with a large enough effect in the repeat runs (not every such curve was filed as active); inconclusive = weak or mixed curves, or effect the other way; inactive = no such curve, though single readings can be large or run the other way.

Experiment: qHTS assay to identify small molecule antagonists of the estrogen related receptor signaling pathway with the pleiotropic PPARgamma coactivator (PGC) from Tox21 10K library - cell viability counter screen (AID 1224840); also: nearly all actives have a fitted effect of over 40% in size
Details: PGC/ERR reporter cells viability, CellTiter-Fluor, 17.5 h; series mostly up to 92.4 µM; viability change, negative = cytotoxic: at the top concentration
Source text: National Center for Advancing Translational Sciences [NCATS]
NIH Chemical Genomics Center [NCGC]
U.S. Environmental Protection Agency [EPA]
National Institutes of Environmental Health Sciences [NIEHS]
National Toxicology Program [NTP]
U.S. Food and Drug Administration [FDA]
Estrogen related receptors (ERRs), the first orphan nuclear receptors discovered, play an important role in the control of cellular energy metabolism. ERRs are required for high-energy production in response to the environmental challenges. The pleiotropic PPARgamma coactivator (PGC) is a major partner of ERR and a key regulator in energy homeostasis. Together they have been implicated in the etiology of metabolic disorders such as Type 2 diabetes and metabolic syndrome. ERR-alpha was also identified as an adverse marker for breast cancer progression; ERR-alpha-positive tumors have a poor prognosis. To screen and to identify environmental compounds that perturb the ERR and PGC/ERR signaling pathways could provide valuable information for potential therapeutic or preventive measures in the treatment of metabolic disease. To differentiate true PGC/ERR antagonists or agonist from cytotoxic substances, the assay is multiplexed with cell viability assay.
Tox21 Assay Protocol Summary:
The PGC/ERR cells were dispensed at 2,000 cells/5 ul/well in 1536-well white plates using a Multidrop dispenser. After the assay plates were incubated at a 37 C/5% CO2 incubator for 6 hours, 23 nL of compounds dissolved in DMSO, positive and negative controls or DMSO only was transferred to the assay plate by a pin tool. The plates were incubated at 37 C for 17.5 hours. 1 ul/well of CellTiter-Fluor reagent was added into the assay plates using a Flying Reagent Dispenser. After 30-minute incubation at 37 C/5% CO2, the fluorescence intensity in the plates was measured using a ViewLux plate reader.
% is scaled to controls: 0 for no effect and ±100 for the full control effect.

SMILES	viability change, negative = cytotoxic
C=CCOC(=O)CCC1CCCCC1	2.6% (inactive)
C/C=C/C=C/CO	4.35% (inactive)
Cc1[nH]c(C)c(Cl)c(=O)c1Cl	12.2% [at 19 µM] (inactive)
COC(C)(C)CCO	9.1% (inactive)
CCC(C)O (stereo not given)	1.86% (inactive)
CCCCC(CC)COC(=O)COc1ccc(Cl)cc1Cl (stereo not given)	2.96% (inactive)
COc1ccc(C(=O)N2CCN(CC(=O)N3CCOCC3)CC2)cc1	1.83% [at 42.5 µM] (inactive)
O=S(c1cc(Cl)cc(Cl)c1O)c1cc(Cl)cc(Cl)c1O	-4.01% [at 42.5 µM] (inactive)
C[C@@H]1C[C@H]2O[C@@]3(O[C@@H]2C(C)(C)O)[C@H](O)[C@@]2(C)[C@@H]4CC[C@H]5C(C)(C)[C@@H](O[C@@H]6OC[C@@H](O)[C@H](O)[C@H]6O)CC[C@@]56C[C@@]46CC[C@]2(C)[C@@H]13	0.389% [at 42.5 µM] (inactive)
Nc1ccc([N+](=O)[O-])c(C(F)(F)F)c1	-11.3% [at 42.5 µM] (inactive)
O=P(O)(OCc1ccccc1)OCc1ccccc1	3.04% (inactive)
Cc1cccc(Nc2ccccc2)c1	-0.66% (inactive)
CN(C)c1ccc(C(c2ccccc2)c2ccc(N(C)C)cc2)cc1	-23.7% (inactive)
C=C(C)C(=O)OCCOCC	2.63% (inactive)
COc1cc2nc(N(C)CCCNC(=O)C3CCCO3)nc(N)c2cc1OC (stereo not given)	-0.953% [at 42.5 µM] (inactive)
O=C(NCC1CN(c2ccc(N3CCOCC3=O)cc2)C(=O)O1)c1ccc(Cl)s1 (stereo not given)	-1.75% [at 42.5 µM] (inactive)
CN(C)CCN(Cc1ccc(Cl)cc1)c1ccccn1	-8.99% [at 42.5 µM] (inactive)
C=CC(=O)OCCOc1ccccc1	-11.9% (inactive)
CCCCC(CC)CN1C(=O)C2C3C=CC(C3)C2C1=O (stereo not given)	-23.7% (inactive)
CCOC(=O)c1cccnc1	0.964% [at 42.5 µM] (inactive)

SMILES	viability change, negative = cytotoxic
Cc1cccc(C)c1NC(=O)CN(CC(=O)O)CC(=O)O	7.4% [at 42.5 µM] (inactive)
CC1(c2ccccc2)OC(C(=O)O)=CC1=O (stereo not given)	-7.65% [at 42.5 µM] (inactive)
COCCCN1CCC(NC(=O)c2cc(Cl)c(N)c3c2OCC3)CC1	4.1% [at 42.5 µM] (inactive)
CCCCCCCCCCCCCCCCOS(=O)(=O)O	-15% [at 42.5 µM] (inactive)
CCCCCCc1ccc(-c2ccc(C#N)cc2)cc1	5.77% (inactive)
COc1cc(Cl)c(OC)cc1N	-8.93% (inactive)
CC/C=C\CCOC(=O)CC	0.711% (inactive)
CNC(=O)CN(CCN(CCN(CC(=O)[O-])CC(=O)NC)CC(=O)[O-])CC(=O)[O-].O.[Gd+3]	9.96% [at 42.5 µM] (inactive)
CC[N+](C)(CC)CCOC(=O)C(O)(c1ccccc1)C1CCCCC1 (stereo not given)	-1.65% [at 42.5 µM] (inactive)
c1ccc(C(O[C@H]2CCCN(CCc3ccc4c(c3)OCO4)C2)c2ccccc2)cc1	-7.31% [at 42.5 µM] (inactive)
C[C@@H](c1ncncc1F)C(O)(Cn1cncn1)c1ccc(F)cc1F (stereo not given in full)	-2.57% [at 42.5 µM] (inactive)
NCC(=O)CCC(=O)O	15.7% [at 42.5 µM] (inactive)
CC(C)(CO)[N+](=O)[O-]	0.975% (inactive)
NC(N)=NCCC[C@H](N)C(=O)O	-6.77% [at 8.39 µM] (inactive)
O=C(O)C1(C(=O)O)CCC1.[NH2-].[NH2-].[Pt+2]	1.38% [at 42.5 µM] (inactive)
C[N+]1(C)CCC(OC(=O)C(O)(c2ccccc2)C2CCCC2)C1 (stereo not given)	3.79% [at 42.5 µM] (inactive)
CCOCC(O)COc1ccc(NC(=O)CC[S+](C)C)cc1 (stereo not given)	2.1% [at 42.5 µM] (inactive)
O=C(O)c1ccco1	7.42% (inactive)
Nc1c(CC(=O)O)cccc1C(=O)c1ccc(Br)cc1	-2.62% [at 42.5 µM] (inactive)
CN1C[C@H]2c3ccccc3Oc3ccc(Cl)cc3[C@@H]2C1	5.04% [at 42.5 µM] (inactive)
